Reference: PubChem BioAssay
Where “and” joins values, the source holds several entries; their conditions need not be identical. Equal values may be shown once. Records with an inconclusive call do not appear. For some of these results: Measured potencies and affinities stand elsewhere. Calls of active or inactive are those of the source. Unless noted, no rule for the calls is given here.

Columns and labels:
[1] = rescue of polyQ-huntingtin neuronal dysfunction in worms, whole organism, C. elegans mechanosensory neurons, N-terminal huntingtin (AID 1599); details: touch response, stronger effect = higher value
[2] = reducers of polyQ inclusions in PC12 cells, cell-based, NGF-treated PC12, GFPQ80 (AID 1614); details: PC12 NGF-treated GFP-polyQ80 inclusion reduction;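 also: lower means fewer inclusions and 0 means no inclusions at all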
[3] = suppressors of polyglutamine aggregation in yeast, 75Q-TubH (AID 1616); details: S. cerevisiae 75Q-TubH polyglutamine aggregation suppression; stronger effect = higher value
[4] = growth inhibition of DIPG glioma cells, dose response, cell-based, SU-DIPG-XVII, MIPE5.0, CellTiter-Glo, qHTS (AID 1347060; cut-off not given, nearly all actives have AC50 up to about 26 µM;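 as to AC50: cells exposed to compound for 48 hours before viability readout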); details: SU-DIPG-XVII viability, CellTiter-Glo ATP luminescence
[5] = growth inhibition of DIPG glioma cells, dose response, cell-based, JHH-DIPG-1, MIPE4.0, CellTiter-Glo, qHTS (AID 1347062; cut-off not given, nearly all actives have AC50 up to about 27 µM); details: JHH-DIPG-1 viability, CellTiter-Glo ATP luminescence
[6] = growth inhibition of DIPG glioma cells, dose response, cell-based, SU-DIPG-IV, MIPE4.0, CellTiter-Glo, qHTS (AID 1347063; cut-off not given, nearly all actives have AC50 up to about 30 µM;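 also: compound exposure lasted 48 hours before the viability readout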); details: SU-DIPG-IV viability, CellTiter-Glo ATP luminescence
[7] = viability loss in pontine glioma line – cell-based, SU-DIPG-XXV, MIPE5.0, CellTiter-Glo, qHTS, dose response (AID 1347065; cut-off not given, nearly all actives have AC50 up to about 26 µM;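 also: cells exposed to compound for 48 hours before ATP readout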); details: CellTiter-Glo ATP luminescence
[8] = SU-DIPG-VI glioma cell viability, MIPE4.0 library, CellTiter-Glo luminescence, qHTS (AID 1347066; cut-off not given, nearly all actives have AC50 up to about 30 µM;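 also: cells exposed to compound for 48 hours before readout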); details: CellTiter-Glo ATP luminescence
[9] = JHH-DIPG-1 glioma cell viability, MIPE5.0 library, CellTiter-Glo luminescence, qHTS (AID 1347067; cut-off not given, nearly all actives have AC50 up to about 26 µM;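 also: cells exposed to compound for 48 hours before readout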); details: JHH-DIPG-1 glioma viability, CellTiter-Glo ATP luminescence
[10] = SU-DIPG-XXV glioma cell viability, MIPE5.0 library, qHTS (AID 1347068; cut-off not given, nearly all actives have IC50 up to about 30 µM)
[11] = hESC survival regulators, cell-based (AID 493140); details: human embryonic stem cell survival screen; stronger effect = higher value;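 also: cells exposed to compounds for four days before counting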
[12] = growth inhibition of DIPG glioma cells, dose response, cell-based, SU-DIPG-XIII, MIPE4.0, CellTiter-Glo, qHTS (AID 1347061; cut-off not given, nearly all actives have AC50 up to about 37 µM;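 also: cells exposed to compound for 48 hours before readout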); details: SU-DIPG-XIII viability, CellTiter-Glo ATP luminescence
[13] = phospholipid biosynthesis inhibitors in animal cells, primary screen, cell-based, LOPAC library, screen 4 (AID 1347384); details: phospholipid biosynthesis inhibition screen, at 10 µM
[14] = test system: Hepatitis C virus NS3 helicase; assay: HCV NS3 helicase inhibitors, primary screen, biochemical, fluorescence polarization, LOPAC1280 library (AID 687035; in the data active = inhibition above about 37%); details: Purified HCV NS3 helicase, Cy5-dT15 ssDNA binding fluorescence polarization; stronger effect = higher value; concentration not given here
[15] = Cy5 fluorescence quenching or enhancement artefacts, artefact control for HCV NS3 helicase inhibitor project, biochemical, LOPAC1280 (AID 687037); details: Cy5-DNA-NS3h complex fluorescence interference counterscreen
[16] = LFS_MB_1R medulloblastoma cell growth inhibition, synergistic combos for chromothripsis tumors, cisplatin or BGB combos (AID 1671452; in the data active = inhibition above about 80%;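 also: cells exposed for 96 hours before readout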); details: LFS_MB_1R medulloblastoma cells, stronger effect = higher value
[17] = MDA-MB-436 breast carcinoma cell growth inhibition, synergistic combos for chromothripsis tumors, BGB or cisplatin combos (AID 1671458); details: MDA-MB-436 breast carcinoma growth inhibition, drug combinations, stronger effect = higher value;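 also: cells exposed for 96 hours; 0% = vehicle DMSO and 100% = killing by high DMSO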
[18] = growth inhibition of BT084 medulloblastoma cells, cell-based, ICGC_MB145, cisplatin and BGB IC40 combos (AID 1671461; in the data active = inhibition above about 80%;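 also: cells exposed to drugs for 96 hours; 0% = vehicle DMSO and 100% = high DMSO full killing control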); details: drug combinations, stronger effect = higher value
[19] = growth inhibition of RCMB18 medulloblastoma cells, cell-based, cisplatin and BGB IC40 combos (AID 1671462; in the data active = inhibition above about 80%;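 also: cells exposed to compound for four days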); details: stronger effect = higher value
[20] = growth inhibition of CRL1545 osteosarcoma cells, cell-based, cisplatin and BGB IC20 combos (AID 1671464; in the data active = inhibition above about 80%;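 also: cells exposed to compound for 96 hours before readout; 0% = vehicle DMSO and 100% = high DMSO killing control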); details: stronger effect = higher value
[21] = measured here: combination with BGB IC40, at 0.05 µM
[22] = measured here: combination with cisplatin, at 0.5 µM
[23] = measured here: combination with cisplatin, at 5 µM
[24] = measured here: BGB combination, at 0.5 µM
[25] = measured here: BGB combination, at 5 µM
[26] = measured here: cisplatin combination, at 0.5 µM
[27] = measured here: cisplatin combination, at 5 µM
[28] = cisplatin combination, at 0.5 µM
[29] = measured here: BGB IC40 combination 0.05 uM, at 0.05 µM
[30] = measured here: BGB IC40 combination, at 0.05 µM
[31] = measured here: with BGB IC20 combination, at 0.5 µM
[32] = measured here: with cisplatin IC20 combination, at 0.5 µM

O=S(=O)(O)CCS
rescue above control [1]: -8.48
inclusion score [2]: 2
aggregation suppression score [3]: 1.35
outcome [4]: inactive
outcome [5]: inactive
outcome [6]: inactive
outcome [7]: inactive
outcome [8]: inactive
outcome [9]: inactive
outcome [10]: inactive

CC(C)(C)NCC(O)COc1cccc2c1C[C@H](O)[C@H](O)C2 (stereo not given in full)
rescue above control [1]: -2.31
inclusion score [2]: 2
aggregation suppression score [3]: 1.12
survival [11]: 5.83 (inactive)

N[C@@H](C(=O)N[C@@H]1C(=O)N2C(C(=O)O)=C(Cl)CS[C@H]12)c1ccccc1
survival [11]: 9 (inactive) and 6.75 (inactive)
outcome [12]: inactive
outcome [5]: inactive
outcome [6]: inactive

c1ccc2[nH]c(-c3cscn3)nc2c1
rescue above control [1]: -3.36
inclusion score [2]: 2
aggregation suppression score [3]: 0.142
survival [11]: 7.75 (inactive)
outcome [12]: inactive
outcome [5]: inactive
outcome [6]: inactive
outcome [7]: inactive
outcome [8]: inactive
outcome [9]: inactive
outcome [10]: inactive

Cc1ccc(-c2cc(C(F)(F)F)nn2-c2ccc(S(N)(=O)=O)cc2)cc1
rescue above control [1]: 17.2
aggregation suppression score [3]: 0.638
outcome [5]: inactive
outcome [6]: inactive
AC50 [9]: 10.5 µM (active)
outcome [10]: inactive
outcome [13]: inactive

Cn1cnc([N+](=O)[O-])c1Sc1ncnc2nc[nH]c12
rescue above control [1]: -3.67
inclusion score [2]: 2
aggregation suppression score [3]: 1.11
survival [11]: 7.25 (inactive)
inhibition [14]: -2% (inactive)
fluorescence ratio (interference) [15]: 1 (inactive)
outcome [6]: inactive
AC50 [7]: 6.61 µM (active)
outcome [13]: inactive
inhibition ([16]; at 0.5 µM): -1.99% (inactive) and -33.4% (inactive)
inhibition [16, 21]: -14.2% and -22.8%
inhibition [16, 22]: -2.77% and -51.2%
inhibition [16, 23]: 10.1% and -28.7%
inhibition ([17]; at 0.5 µM): -2.35% (inactive) and 8.87% (inactive)
inhibition [17, 24]: -11.4% and 6.51%
inhibition [17, 25]: 17.6% and 21.4%
inhibition [17, 26]: -16% and 2.87%
inhibition [17, 27]: 26.8% and 35.6%
inhibition ([18]; at 0.5 µM): -16.8% (inactive) and 4.68% (inactive)
inhibition [18, 28]: -15.8% and -6.89%
inhibition ([18]; cisplatin combination, at 5 µM): -45.6% and -9.16%
inhibition [18, 29]: 2.92% and 62.8%
inhibition ([18]; single agent, at 5 µM): -13.5% and -5.72%
inhibition ([19]; at 0.5 µM): -11.9% (inactive) and -11.3% (inactive)
inhibition ([19]; cisplatin combo, at 5 µM): 4.98% and -8.51%
inhibition [19, 30]: -6.18% and -2.54%
inhibition [19, 22]: -8.48% and -16.8%
inhibition ([19]; single agent, at 5 µM): -19.3% and -29.9%
inhibition ([20]; at 0.5 µM): -10.1% (inactive) and 15.6% (inactive)
inhibition [20, 31]: 23.3% and -13%
inhibition [20, 32]: -26.8% and 29.9%
inhibition ([20]; single agent, at 0.05 µM): 10.6% and 46.1%
inhibition ([20]; single agent, at 5 µM): 25.6% and 21%

CN[C@H]1CC[C@@H](c2ccc(Cl)c(Cl)c2)c2ccccc21
AC50 [9]: 16.6 µM (active)

NC(=O)c1cnccn1
rescue above control [1]: -9.49
inclusion score [2]: 2
aggregation suppression score [3]: 0.921
survival [11]: 19.9 (inactive)
inhibition [14]: 1% (inactive)
fluorescence ratio (interference) [15]: 1 (inactive)
AC50 [12]: 18.7 µM (active)
outcome [5]: inactive
outcome [6]: inactive
outcome [7]: inactive
outcome [9]: inactive
outcome [10]: inactive
outcome [13]: inactive

CCCCCCNC(=O)n1cc(F)c(=O)[nH]c1=O
outcome [4]: inactive
outcome [5]: inactive
outcome [8]: inactive
outcome [9]: inactive
outcome [13]: inactive
inhibition ([16]; at 0.5 µM): -10.6% (inactive) and -21.3% (inactive)
inhibition [16, 21]: -28.1% and 5.33%
inhibition [16, 22]: -15.3% and -53.6%
inhibition [16, 23]: -40% and -9.49%
inhibition ([17]; at 0.5 µM): -3.42% (inactive) and -19.4% (inactive)
inhibition [17, 24]: -7.14% and -19.3%
inhibition [17, 25]: 9.33% and -1.4%
inhibition [17, 26]: -19.1% and -44.2%
inhibition [17, 27]: 33.3% and 25.8%
inhibition ([18]; at 0.5 µM): -1.98% (inactive) and -19.4% (inactive)
inhibition [18, 28]: -28.3% and -28.4%
inhibition ([18]; cisplatin combination, at 5 µM): -14.4% and -69.9%
inhibition [18, 29]: -34% and -12%
inhibition ([18]; single agent, at 5 µM): 6.42% and -7.55%
inhibition ([19]; at 0.5 µM): -8.71% (inactive) and -17.6% (inactive)
inhibition ([19]; cisplatin combo, at 5 µM): -32.4% and 29.2%
inhibition [19, 30]: -13.3% and -15%
inhibition [19, 22]: -7.21% and -15.6%
inhibition ([19]; single agent, at 5 µM): 54.2% and -12.5%
inhibition ([20]; at 0.5 µM): -38.9% (inactive) and -6.62% (inactive)
inhibition [20, 31]: -31.2% and -14.7%
inhibition [20, 32]: -45.1% and -2.6%
inhibition ([20]; single agent, at 0.05 µM): -9.97% and 20.9%
inhibition ([20]; single agent, at 5 µM): -10.7% and 10.5%

Cc1onc(-c2c(Cl)cccc2Cl)c1C(=O)N[C@@H]1C(=O)N2[C@@H]1SC(C)(C)[C@@H]2C(=O)O
rescue above control [1]: 8.15
inclusion score [2]: 2
aggregation suppression score [3]: 1.09
survival [11]: 4 (inactive)

NS(=O)(=O)c1cc2c(cc1C(F)(F)F)NC(Cc1ccccc1)NS2(=O)=O (stereo not given)
rescue above control [1]: -3.69
inclusion score [2]: 2
aggregation suppression score [3]: 1.15
survival [11]: 3.67 (inactive)

NS(=O)(=O)c1cc2c(cc1Cl)NC=NS2(=O)=O
rescue above control [1]: 7.98
inclusion score [2]: 2
aggregation suppression score [3]: 1.42
survival [11]: 13.6 (inactive)
inhibition [14]: -2% (inactive)
fluorescence ratio (interference) [15]: 0.9 (inactive)
outcome [4]: inactive
outcome [5]: inactive
outcome [6]: inactive
outcome [7]: inactive
outcome [8]: inactive
outcome [9]: inactive
outcome [10]: inactive
outcome [13]: inactive

Cc1cn([C@H]2C[C@H](N=[N+]=[N-])[C@@H](CO)O2)c(=O)[nH]c1=O
rescue above control [1]: 1.62
inclusion score [2]: 2
aggregation suppression score [3]: 1.12
outcome [6]: inactive
outcome [8]: inactive

COC(=O)Nc1nc2ccc(C(=O)c3ccccc3)cc2[nH]1
rescue above control [1]: -9.11
aggregation suppression score [3]: 0.598
survival [11]: 1 (inactive)
AC50 [4]: 0.0934 µM (active)
AC50 [12]: 18.7 µM (active)
AC50 [7]: 0.332 µM (active)
outcome [8]: inactive
AC50 [9]: 0.468 µM (active)

NC(=O)N1c2ccccc2CC(=O)c2ccccc21
outcome [12]: inactive
outcome [5]: inactive
outcome [6]: inactive
outcome [8]: inactive

CCc1nc(N)nc(N)c1-c1ccc(Cl)cc1
rescue above control [1]: 26.6
aggregation suppression score [3]: 0.999
survival [11]: 16.9 (inactive)
AC50 [4]: 3.72 µM (active)
outcome [12]: inactive
outcome [6]: inactive
outcome [8]: inactive
outcome [9]: inactive
outcome [10]: inactive
